These results are taken from PubChem BioAssay (NCATS).

Assay [1] concerns the target Cytochrome P450 3A4 (Homo sapiens) (UniProt P08684). Put plainly: qHTS Assay for Inhibitors and Substrates of Cytochrome P450 3A4 (AID 884). Also: nearly all actives have a fitted effect of over 50% in size. Also: potency is read from the fitted curve at half-maximal effect. As to activity change, negative = inhibition: % is scaled to controls: 0 for no effect and ±100 for the full control effect. A digest of the protocol:
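20 nM human CYP3A4 with 25 uM Luciferin-PPXE (at KM) in 200 mM KPO4, preincubated 10 min with compound; NADPH regeneration started a 60 min RT reaction. Luciferin detected by luminescence, normalized to 57 uM ketoconazole as full inhibition.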

Assay [2] is described as follows: Confirmation and Secondary Assay for Modulators of Hemoglobin Beta Chain Splicing at IVS2 705 locus (AID 930).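 Also: HeLa cells stably expressing the EGFP-705 splicing reporter; GFP fluorescence per well restored by corrected splicing of the IVS2-705 intron in EGFP; % of control where 0% means no effect.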 The method in brief:
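Per-well GFP, captured at 1 x 8 µm resolution with 488 nm excitation, served as the read-out for HeLa EGFP-705 cells incubated 2 days with test compound versus DMSO.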

Assay [3] can be described thus: qHTS Assay for Lipid Storage Modulators (AID 1519; calls by dose curve; as to activity change, negative = inhibition: % is scaled to controls: 0 for no effect and ±100 for the full control effect). The following applies: Drosophila S3 cells, BODIPY lipid droplet/cell ratio, laser cytometry, cells loaded with oleic acid; for activity change, negative = inhibition: at 57.5 µM (top of the series). A digest of the protocol: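 Cells seeded at 5,000 per well were treated with compounds over a concentration series and loaded with oleic acid (400 uM, as added). Lipid droplet fluorescence (488 nm excitation, 500-530 nm channel) was read by laser-scanning cytometry and normalized to 20 uM Triacsin C.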
(In general: qHTS replaces the single test concentration by a dilution series.)

For assay [4], the target named is Ubiquitin carboxyl-terminal hydrolase 1 (Homo sapiens) (UniProt O94782). Put plainly: Inhibitors of USP1/UAF1: Pilot qHTS (AID 504865). Also: nearly all actives have a fitted effect of over 35% in size. Also: potency is read from the fitted curve at half-maximal effect.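 As to activity change, negative = inhibition: rhodamine fluorescence freed from ubiquitin-rhodamine substrate followed over time; top concentration of the series differs between compounds; % is scaled to controls: 0 for no effect and ±100 for the full control effect.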 The method in brief:
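In 50mM HEPES pH 7.8 containing 0.5mM EDTA, 1mM TCEP, 0.1 mg/ml BSA and 0.01% Tween-20, 1nM USP1/UAF1 is exposed to compound for 15 min, then Ub-Rho (150nM final) is added and fluorescence is read over time.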

The target in assay [5] is Cytochrome P450 3A4 (Homo sapiens) (UniProt P08684). Briefly: qHTS Assay for Activators of Cytochrome P450 3A4 (AID 885). Also: nearly all actives have a fitted effect of over 65% in size. The method in brief:
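Signal was normalized against complete inhibition by 57 uM ketoconazole. The reaction used 20nM CYP3A4 with 25uM Luciferin-PPXE, 10-min compound preincubation and a 60-min NADPH-supported step at RT.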

The target of assay [6] is DNA dC->dU-editing enzyme APOBEC-3G (Homo sapiens) (UniProt Q9HC16). Put plainly: qHTS for inhibitors of Vif-A3G interactions: Validation (AID 588379). Also: 0% is about no effect. A digest of the protocol:
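HeLa cells stably expressing Vif and A3G-eYFP, 700 cells/well, incubated overnight at 37 deg C, then exposed to compound overnight at 37 deg C. Inhibition of Vif-mediated degradation read as increased yellow fluorescence (Ex 488/Em 500-530) by laser-scanning cytometry.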

Assay [7] is described as follows: Confirmation and Secondary Assay for Modulators of Hemoglobin Beta Chain Splicing at IVS2 654 locus (AID 910).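 Also: per-well total GFP intensity by laser scanning cytometry after 2-day treatment; % of control where 0% means no effect.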 A digest of the protocol:
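HeLa cells stably carrying EGFP interrupted by mutant beta-globin IVS2-654 intron (CMV-driven) were treated with compound for 2 days at 37C; corrected splicing was scored as total peak GFP intensity per well (488 nm excitation, 500-520 nm emission).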

[8] abbreviates: measured here: cell count channel max response.
Where [9] appears, read: measured here: lipid channel max response.

“And” between values parts separate entries of the source, which are not always exact repeats. Equal values may be shown once. Inconclusive results are not listed. The source made the active and inactive calls. Unless noted, calls follow the shape of the dose curve; as a rule, active = well fitted curve in the direction sought with a large enough effect; inconclusive = small, poorly fitted or top-dose-only effect, or another doubt; inactive = no such curve, though single readings can be large; an effect the other way counts as inactive or inconclusive.

Sequence of Cytochrome P450 3A4 (Homo sapiens) (P08684 whole entry, looked up): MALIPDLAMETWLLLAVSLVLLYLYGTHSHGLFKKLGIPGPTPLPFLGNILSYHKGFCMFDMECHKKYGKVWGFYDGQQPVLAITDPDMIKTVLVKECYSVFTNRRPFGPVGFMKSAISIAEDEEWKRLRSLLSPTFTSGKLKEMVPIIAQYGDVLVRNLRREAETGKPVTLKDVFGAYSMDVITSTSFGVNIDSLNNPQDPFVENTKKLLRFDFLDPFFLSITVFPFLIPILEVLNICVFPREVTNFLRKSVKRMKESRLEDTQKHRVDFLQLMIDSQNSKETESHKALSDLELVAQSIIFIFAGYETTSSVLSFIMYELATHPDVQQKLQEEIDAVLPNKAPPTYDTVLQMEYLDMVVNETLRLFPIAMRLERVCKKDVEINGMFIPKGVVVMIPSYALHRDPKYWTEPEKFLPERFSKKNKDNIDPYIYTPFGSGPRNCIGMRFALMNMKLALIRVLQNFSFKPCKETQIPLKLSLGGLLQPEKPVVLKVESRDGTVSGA
Sequence of DNA dC->dU-editing enzyme APOBEC-3G (Homo sapiens) (Q9HC16 whole entry, looked up): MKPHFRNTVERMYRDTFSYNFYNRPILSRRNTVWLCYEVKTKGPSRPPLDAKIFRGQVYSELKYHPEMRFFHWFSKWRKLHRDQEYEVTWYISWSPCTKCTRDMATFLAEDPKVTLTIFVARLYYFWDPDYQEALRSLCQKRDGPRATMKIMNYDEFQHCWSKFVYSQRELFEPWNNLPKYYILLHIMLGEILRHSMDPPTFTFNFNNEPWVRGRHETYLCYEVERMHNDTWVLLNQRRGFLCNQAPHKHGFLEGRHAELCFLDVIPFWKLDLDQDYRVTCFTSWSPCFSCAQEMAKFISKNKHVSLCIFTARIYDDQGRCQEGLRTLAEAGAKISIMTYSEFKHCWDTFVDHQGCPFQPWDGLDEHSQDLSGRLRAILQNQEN
Sequence of Ubiquitin carboxyl-terminal hydrolase 1 (Homo sapiens) (O94782 whole entry, looked up): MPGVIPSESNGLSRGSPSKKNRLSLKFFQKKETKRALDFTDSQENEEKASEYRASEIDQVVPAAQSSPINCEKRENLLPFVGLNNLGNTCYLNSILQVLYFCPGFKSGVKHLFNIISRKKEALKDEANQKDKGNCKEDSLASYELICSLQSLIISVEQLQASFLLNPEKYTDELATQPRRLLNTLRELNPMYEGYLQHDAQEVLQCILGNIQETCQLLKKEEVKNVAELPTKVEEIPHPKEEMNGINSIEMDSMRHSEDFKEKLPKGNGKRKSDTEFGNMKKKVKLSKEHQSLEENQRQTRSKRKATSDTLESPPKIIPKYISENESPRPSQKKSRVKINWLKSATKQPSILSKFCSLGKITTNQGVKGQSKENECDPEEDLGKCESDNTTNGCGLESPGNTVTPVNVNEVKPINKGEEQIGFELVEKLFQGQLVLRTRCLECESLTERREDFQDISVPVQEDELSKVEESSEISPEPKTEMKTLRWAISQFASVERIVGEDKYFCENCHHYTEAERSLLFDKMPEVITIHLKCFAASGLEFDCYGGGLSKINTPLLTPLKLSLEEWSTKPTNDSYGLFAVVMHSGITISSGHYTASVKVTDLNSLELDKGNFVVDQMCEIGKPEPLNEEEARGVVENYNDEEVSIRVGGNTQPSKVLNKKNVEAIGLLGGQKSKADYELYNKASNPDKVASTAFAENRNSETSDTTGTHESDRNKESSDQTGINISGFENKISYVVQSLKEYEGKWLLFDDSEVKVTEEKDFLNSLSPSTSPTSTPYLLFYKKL

`O=C1CCCC2C3CC(CN12)C1CCCCN1C3` (stereo unspecified): the Potency entry in assay [1], in assay [2] and in assay [4] was “inactive” in each case. In assay [3], the activity change, negative = inhibition was 6.45% (inactive). The results for the max response in assay [3] (setting [8]) and in assay [3] (setting [9]) were 7.08% and 15%, respectively.

In the case of `CCCCC/C=C\C/C=C\C/C=C\C/C=C\CCCC(=O)O`, the Potency entry in assay [5] was “inactive”. Further, the activity change, negative = inhibition in assay [3] was -9.9% (inactive). Moreover, the max response in assay [3] (setting [8]) came to 20.2%; in assay [3] (setting [9]), 8.84%. The Potency in assay [4] was 50.1 µM (active).

As to `CNC1C2CN3CCC(O2)C13` (stereo unspecified), in assay [1], the Potency result was “inactive”. In addition, in assay [3], the activity change, negative = inhibition was 3.03% (inactive). Besides, the values for the max response in assay [3] (setting [8]) and in assay [3] (setting [9]) were 7.52% and 11.5%, respectively. Further, the call in assay [6] was inactive.

On to `O=c1ccc2cc(O[C@H]3OC(CO)C(O)C(O)C3O)c(O)cc2o1` (stereo partly specified), for which the Potency entry in assay [7], in assay [2] and in assay [4] was “inactive” throughout. Moreover, the activity change, negative = inhibition in assay [3] is 5.45% (inactive) and 5.34% (inactive). For the same compound, the max response in assay [3] (setting [8]) was 5.76% and 15.4%; in assay [3] (setting [9]), 15.3% and 32.6%.

As to `COc1c2c(cc3c1OCO3)C13C=CC(OC)CC1N(C2)CC3O` (stereo unspecified), the Potency entry in assay [5], in assay [2] and in assay [4] was “inactive” in each case. Besides, in assay [3], the activity change, negative = inhibition is 11.5% (inactive). Also, the max response in assay [3] (setting [8]) is 12.8%; in assay [3] (setting [9]), 26.7%.

Turning to `CCC12C=CCN3CCC4(c5ccc(OC)cc5N(C)C4[C@@](O)(C(=O)OC)C1OC(C)=O)C32` (stereo partly specified), the Potency result in assay [5], in assay [7] and in assay [4] was “inactive” throughout. The activity change, negative = inhibition in assay [3] is 1.88% (inactive). The max response in assay [3] (setting [8]) came out at 13.3%; in assay [3] (setting [9]), 25%.

Turning to `CCC(C)C(=O)OC1C(O)C2C(CN3CC(C)CCC3[C@]2(C)O)C2C[C@]34O[C@@]5(O)C(OC(=O)C(C)(O)CC)CCC3(C)C5C(OC(C)=O)C(OC(C)=O)C4[C@@]21O` (stereo partly specified), the Potency entry in assay [1], in assay [2] and in assay [4] was “inactive” in each case. Also, in assay [3], the activity change, negative = inhibition was 3.69% (inactive). Besides, the results for the max response in assay [3] (setting [8]) and in assay [3] (setting [9]) were 17.1% and 25.4%, respectively.

For the compound `CCC12CCCN3CCC4(c5ccc(OC)c(O)c5N(C(C)=O)C4CC1)C32` (stereo unspecified), the Potency in assay [1] was 15.8 µM (active). The Potency entry in assay [5] is “inactive”. Moreover, the activity change, negative = inhibition in assay [3] was -0.564% (inactive). Also, the max response in assay [3] (setting [8]) is 14.6%; in assay [3] (setting [9]), 12.8%. Moreover, in assay [6], the compound was called inactive.

Turning to `C[C@H]1C(=O)O[C@H]2CCN3CC=C(COC(=O)[C@](C)(O)[C@@]1(C)O)C23` (stereo partly specified), the Potency entry in assay [1] was “inactive”. In addition, the activity change, negative = inhibition in assay [3] was -4.35% (inactive). Besides, the max response stood at 5.67% in assay [3] (setting [8]) and 3.38% in assay [3] (setting [9]). For the same compound, in assay [6], the compound was called inactive.

Consider `CC1C(=O)OC2C1CC[C@@]1(C)C=CC(=O)[C@@]3(C)O[C@@]213` (stereo partly specified), for which the Potency result in assay [5], in assay [7] and in assay [4] was “inactive” throughout. Also, the activity change, negative = inhibition in assay [3] is 3.63% (inactive). The max response in assay [3] (setting [8]) was -6.2%; in assay [3] (setting [9]), 2.49%.

Regarding `CC1(C)C(O)CC(=O)[C@]2(C)C1CC(=O)[C@]1(C)C2CC[C@@]2(C)C(c3ccoc3)OC(=O)C3O[C@@]321` (stereo partly specified), the Potency entry in assay [5], in assay [7], in assay [2] and in assay [4] was “inactive” throughout. Further, the activity change, negative = inhibition in assay [3] was -3.35% (inactive). Moreover, the max response in assay [3] (setting [8]) turned out to be 16.1%; in assay [3] (setting [9]) it was 14.7%.

With `Nc1ncn[nH]1`, the Potency result in assay [5], in assay [7], in assay [2] and in assay [4] was “inactive” throughout. Also, the activity change, negative = inhibition in assay [3] is 11.2% (inactive). The values for the max response in assay [3] (setting [8]) and in assay [3] (setting [9]) were 9.75% and 23.5%, respectively.

In the case of `O=c1cccc2n1CC1CC2CN(CCO)C1` (stereo unspecified), the Potency entry in assay [1] was “inactive”. Further, the activity change, negative = inhibition in assay [3] was 3.63% (inactive). For the same compound, the figures for the max response in assay [3] (setting [8]) and in assay [3] (setting [9]) were 9.42% and 15.7%, respectively. Besides, in assay [6], the compound was classed as inactive.
